Source: ChEMBL document CHEMBL1961873, “Compounds: GSK PKIS; Assays: Nanosyn kinase panel” (2012)

Tests used:
[1] = target: Calcium/calmodulin-dependent protein kinase type II subunit alpha (Homo sapiens) (UniProt Q9UQM7); settings: at 1 µM;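 further: reported value is a mean percent inhibition of CAMK2A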
[2] = target: Calcium/calmodulin-dependent protein kinase type II subunit delta (Homo sapiens) (UniProt Q13557); settings: at 0.1 µM
[3] = target: Calcium/calmodulin-dependent protein kinase type II subunit delta (Homo sapiens) (UniProt Q13557); settings: at 1 µM
[4] = target: T1, Calcium/calmodulin-dependent protein kinase type IV (Homo sapiens) (UniProt Q16566); settings: at 0.1 µM
T1 sequence (whole entry): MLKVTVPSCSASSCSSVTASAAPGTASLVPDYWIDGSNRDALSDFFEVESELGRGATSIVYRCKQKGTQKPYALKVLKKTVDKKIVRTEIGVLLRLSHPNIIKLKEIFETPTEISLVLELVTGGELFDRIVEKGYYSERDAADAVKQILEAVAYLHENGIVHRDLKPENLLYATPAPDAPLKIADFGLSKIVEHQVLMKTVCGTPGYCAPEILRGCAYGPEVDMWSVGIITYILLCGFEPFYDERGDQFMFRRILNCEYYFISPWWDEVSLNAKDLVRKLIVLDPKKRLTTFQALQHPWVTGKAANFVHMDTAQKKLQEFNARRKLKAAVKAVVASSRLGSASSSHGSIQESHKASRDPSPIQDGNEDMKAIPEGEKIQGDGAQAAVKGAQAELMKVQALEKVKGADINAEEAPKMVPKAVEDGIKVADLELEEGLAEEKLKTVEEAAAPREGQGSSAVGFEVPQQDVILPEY

[5] = target: T1, Calcium/calmodulin-dependent protein kinase type IV (Homo sapiens); settings: at 1 µM
[6] = target: T2, Serine/threonine-protein kinase Chk1 (Homo sapiens) (UniProt O14757); settings: at 0.1 µM
T2 sequence (whole entry): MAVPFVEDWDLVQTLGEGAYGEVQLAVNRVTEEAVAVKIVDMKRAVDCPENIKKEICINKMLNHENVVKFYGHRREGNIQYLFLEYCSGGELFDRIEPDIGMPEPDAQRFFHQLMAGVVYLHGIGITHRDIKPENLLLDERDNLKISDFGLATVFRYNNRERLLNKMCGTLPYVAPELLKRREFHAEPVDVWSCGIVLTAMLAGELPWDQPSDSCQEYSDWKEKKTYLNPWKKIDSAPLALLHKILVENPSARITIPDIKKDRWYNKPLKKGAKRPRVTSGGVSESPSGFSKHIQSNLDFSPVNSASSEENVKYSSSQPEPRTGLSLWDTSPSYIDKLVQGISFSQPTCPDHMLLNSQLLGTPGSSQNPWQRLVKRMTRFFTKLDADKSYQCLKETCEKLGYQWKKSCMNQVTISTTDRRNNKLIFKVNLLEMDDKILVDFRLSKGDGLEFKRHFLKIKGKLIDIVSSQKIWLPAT

[7] = target: T2, Serine/threonine-protein kinase Chk1 (Homo sapiens); settings: at 1 µM
[8] = target: Serine/threonine-protein kinase Chk2 (Homo sapiens) (UniProt O96017); settings: at 0.1 µM
Sequence of Serine/threonine-protein kinase Chk2 (Homo sapiens) (O96017 whole entry): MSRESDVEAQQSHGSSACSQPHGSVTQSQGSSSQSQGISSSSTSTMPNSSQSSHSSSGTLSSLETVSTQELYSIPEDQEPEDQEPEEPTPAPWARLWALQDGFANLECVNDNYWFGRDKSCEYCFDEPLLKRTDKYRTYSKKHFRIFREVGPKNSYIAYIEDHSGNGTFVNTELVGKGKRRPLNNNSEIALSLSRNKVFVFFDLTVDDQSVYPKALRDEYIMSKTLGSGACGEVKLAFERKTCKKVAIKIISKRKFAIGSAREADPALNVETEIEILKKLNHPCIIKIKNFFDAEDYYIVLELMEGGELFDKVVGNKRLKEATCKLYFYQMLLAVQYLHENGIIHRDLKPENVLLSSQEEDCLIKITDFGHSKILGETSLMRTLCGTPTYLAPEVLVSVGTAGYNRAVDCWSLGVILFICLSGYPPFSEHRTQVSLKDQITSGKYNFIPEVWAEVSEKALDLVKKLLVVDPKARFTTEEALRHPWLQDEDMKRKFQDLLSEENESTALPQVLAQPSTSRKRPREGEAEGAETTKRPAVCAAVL

[9] = target: Serine/threonine-protein kinase Chk2 (Homo sapiens) (UniProt O96017); settings: at 1 µM
[10] = target: Death-associated protein kinase 1 (Homo sapiens) (UniProt P53355); settings: at 0.1 µM
Sequence of Death-associated protein kinase 1 (Homo sapiens) (P53355 whole entry, looked up): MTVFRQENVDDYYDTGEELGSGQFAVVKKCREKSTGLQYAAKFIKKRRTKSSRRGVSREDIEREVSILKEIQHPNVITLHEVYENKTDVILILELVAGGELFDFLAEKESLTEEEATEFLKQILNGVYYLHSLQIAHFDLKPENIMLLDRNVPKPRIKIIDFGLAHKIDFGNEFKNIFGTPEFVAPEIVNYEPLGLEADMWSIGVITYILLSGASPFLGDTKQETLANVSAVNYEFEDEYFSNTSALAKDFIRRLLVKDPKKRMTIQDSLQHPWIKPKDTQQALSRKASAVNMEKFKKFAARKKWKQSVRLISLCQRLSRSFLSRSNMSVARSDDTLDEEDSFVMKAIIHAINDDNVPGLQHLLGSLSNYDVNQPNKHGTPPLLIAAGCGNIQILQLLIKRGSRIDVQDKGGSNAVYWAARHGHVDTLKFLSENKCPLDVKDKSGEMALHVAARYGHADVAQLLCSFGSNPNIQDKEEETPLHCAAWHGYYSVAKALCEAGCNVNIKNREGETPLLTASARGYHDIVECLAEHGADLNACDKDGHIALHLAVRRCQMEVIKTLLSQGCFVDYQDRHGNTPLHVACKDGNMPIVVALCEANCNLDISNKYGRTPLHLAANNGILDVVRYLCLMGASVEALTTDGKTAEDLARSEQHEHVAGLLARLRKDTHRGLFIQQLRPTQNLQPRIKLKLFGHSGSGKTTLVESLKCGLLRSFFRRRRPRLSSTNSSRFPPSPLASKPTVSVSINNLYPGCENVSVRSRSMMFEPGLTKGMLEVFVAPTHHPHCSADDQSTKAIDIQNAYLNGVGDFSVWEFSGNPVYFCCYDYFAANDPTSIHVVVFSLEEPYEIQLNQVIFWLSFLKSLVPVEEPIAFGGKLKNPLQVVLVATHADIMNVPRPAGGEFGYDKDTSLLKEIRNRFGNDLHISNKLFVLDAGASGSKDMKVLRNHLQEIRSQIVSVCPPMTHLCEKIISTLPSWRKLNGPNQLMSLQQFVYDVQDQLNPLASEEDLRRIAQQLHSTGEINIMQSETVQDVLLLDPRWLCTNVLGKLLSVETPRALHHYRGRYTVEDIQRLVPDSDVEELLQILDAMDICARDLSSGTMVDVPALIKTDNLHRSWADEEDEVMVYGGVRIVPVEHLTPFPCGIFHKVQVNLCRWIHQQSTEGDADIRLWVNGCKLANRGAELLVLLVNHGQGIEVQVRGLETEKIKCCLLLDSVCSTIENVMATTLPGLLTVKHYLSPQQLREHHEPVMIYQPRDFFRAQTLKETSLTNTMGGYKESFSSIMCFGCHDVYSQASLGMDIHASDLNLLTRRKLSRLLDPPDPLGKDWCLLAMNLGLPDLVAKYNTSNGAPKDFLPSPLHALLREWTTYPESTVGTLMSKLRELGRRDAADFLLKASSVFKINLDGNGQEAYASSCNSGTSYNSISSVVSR

[11] = target: Death-associated protein kinase 1 (Homo sapiens) (UniProt P53355); settings: at 1 µM
[12] = target: T3, Serine/threonine-protein kinase DCLK2 (Homo sapiens) (UniProt Q8N568); settings: at 0.1 µM
T3 sequence (whole entry): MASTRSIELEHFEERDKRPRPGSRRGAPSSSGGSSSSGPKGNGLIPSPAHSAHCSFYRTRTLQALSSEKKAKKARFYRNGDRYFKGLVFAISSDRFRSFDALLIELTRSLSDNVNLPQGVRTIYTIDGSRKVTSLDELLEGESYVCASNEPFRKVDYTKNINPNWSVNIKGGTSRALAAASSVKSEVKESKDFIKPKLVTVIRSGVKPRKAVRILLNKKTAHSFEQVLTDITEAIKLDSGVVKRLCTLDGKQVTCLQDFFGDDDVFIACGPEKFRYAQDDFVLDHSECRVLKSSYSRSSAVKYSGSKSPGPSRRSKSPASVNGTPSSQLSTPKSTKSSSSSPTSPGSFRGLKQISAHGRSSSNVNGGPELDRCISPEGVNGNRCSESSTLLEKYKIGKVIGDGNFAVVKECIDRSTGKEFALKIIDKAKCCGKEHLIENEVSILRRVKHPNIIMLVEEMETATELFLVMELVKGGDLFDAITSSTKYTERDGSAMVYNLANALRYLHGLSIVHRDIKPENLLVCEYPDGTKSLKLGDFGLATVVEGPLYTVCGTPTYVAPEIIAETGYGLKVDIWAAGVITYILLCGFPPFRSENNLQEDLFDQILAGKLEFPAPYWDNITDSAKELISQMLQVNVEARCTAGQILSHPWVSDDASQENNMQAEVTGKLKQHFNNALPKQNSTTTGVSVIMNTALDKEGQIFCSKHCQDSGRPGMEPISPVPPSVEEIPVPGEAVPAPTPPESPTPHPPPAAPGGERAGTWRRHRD

[13] = target: T3, Serine/threonine-protein kinase DCLK2 (Homo sapiens); settings: at 1 µM
[14] = target: MAP kinase-activated protein kinase 2 (Homo sapiens) (UniProt P49137); settings: at 0.1 µM
Sequence of MAP kinase-activated protein kinase 2 (Homo sapiens) (P49137 whole entry, looked up): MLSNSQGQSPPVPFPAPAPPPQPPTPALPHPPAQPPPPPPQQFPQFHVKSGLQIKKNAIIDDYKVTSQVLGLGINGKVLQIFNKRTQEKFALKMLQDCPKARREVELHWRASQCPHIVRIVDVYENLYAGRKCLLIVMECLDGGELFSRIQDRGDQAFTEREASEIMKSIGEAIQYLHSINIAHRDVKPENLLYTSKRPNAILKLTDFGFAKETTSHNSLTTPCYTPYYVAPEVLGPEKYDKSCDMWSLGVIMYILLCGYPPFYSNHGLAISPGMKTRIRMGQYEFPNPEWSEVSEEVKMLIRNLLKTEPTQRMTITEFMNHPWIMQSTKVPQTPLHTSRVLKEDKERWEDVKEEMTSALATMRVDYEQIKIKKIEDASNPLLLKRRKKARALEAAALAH

[15] = target: MAP kinase-activated protein kinase 2 (Homo sapiens) (UniProt P49137); settings: at 1 µM
[16] = target: MAP kinase-activated protein kinase 3 (Homo sapiens) (UniProt Q16644); settings: at 0.1 µM
Sequence of MAP kinase-activated protein kinase 3 (Homo sapiens) (Q16644 whole entry, looked up): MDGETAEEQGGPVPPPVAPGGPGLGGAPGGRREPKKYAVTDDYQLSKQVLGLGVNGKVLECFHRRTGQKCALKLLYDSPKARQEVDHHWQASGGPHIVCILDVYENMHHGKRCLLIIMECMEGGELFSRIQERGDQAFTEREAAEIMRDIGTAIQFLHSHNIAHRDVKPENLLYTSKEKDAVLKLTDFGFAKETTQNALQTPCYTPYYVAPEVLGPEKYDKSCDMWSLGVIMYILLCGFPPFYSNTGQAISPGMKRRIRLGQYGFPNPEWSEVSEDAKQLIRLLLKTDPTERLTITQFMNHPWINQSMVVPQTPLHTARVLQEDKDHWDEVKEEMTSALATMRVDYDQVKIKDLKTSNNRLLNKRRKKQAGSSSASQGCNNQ

[17] = target: MAP kinase-activated protein kinase 3 (Homo sapiens) (UniProt Q16644); settings: at 1 µM
[18] = target: Serine/threonine-protein kinase MARK1 (Homo sapiens) (UniProt Q9P0L2); settings: at 0.1 µM
Sequence of Serine/threonine-protein kinase MARK1 (Homo sapiens) (Q9P0L2 whole entry, looked up): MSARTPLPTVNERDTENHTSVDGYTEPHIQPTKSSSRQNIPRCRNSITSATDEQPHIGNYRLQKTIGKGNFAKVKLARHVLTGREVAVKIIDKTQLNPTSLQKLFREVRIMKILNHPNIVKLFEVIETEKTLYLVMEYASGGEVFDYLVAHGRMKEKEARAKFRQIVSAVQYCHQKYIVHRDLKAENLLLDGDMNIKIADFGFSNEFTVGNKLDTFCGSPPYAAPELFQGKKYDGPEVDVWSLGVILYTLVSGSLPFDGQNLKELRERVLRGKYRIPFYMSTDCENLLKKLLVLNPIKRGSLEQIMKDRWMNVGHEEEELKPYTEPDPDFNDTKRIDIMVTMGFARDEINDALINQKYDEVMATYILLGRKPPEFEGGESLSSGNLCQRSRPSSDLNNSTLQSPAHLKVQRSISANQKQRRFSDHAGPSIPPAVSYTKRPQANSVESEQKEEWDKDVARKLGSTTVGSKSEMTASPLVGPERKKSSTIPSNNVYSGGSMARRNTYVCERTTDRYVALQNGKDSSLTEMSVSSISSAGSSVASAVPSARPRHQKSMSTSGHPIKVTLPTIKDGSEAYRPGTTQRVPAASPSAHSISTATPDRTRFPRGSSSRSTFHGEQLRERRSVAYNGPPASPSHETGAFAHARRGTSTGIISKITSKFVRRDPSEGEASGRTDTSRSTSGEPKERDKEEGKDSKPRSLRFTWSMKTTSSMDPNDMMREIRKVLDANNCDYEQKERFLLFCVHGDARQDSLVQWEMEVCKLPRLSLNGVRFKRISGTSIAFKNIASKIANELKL

[19] = target: Serine/threonine-protein kinase MARK1 (Homo sapiens) (UniProt Q9P0L2); settings: at 1 µM
[20] = target: MAP/microtubule affinity-regulating kinase 3 (Homo sapiens) (UniProt P27448); settings: at 0.1 µM;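 further: mean percent inhibition of MARK3 kinase activity, measured within the GSK PKIS screening panel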

Sequence of Calcium/calmodulin-dependent protein kinase type II subunit alpha (Homo sapiens) (Q9UQM7 whole entry): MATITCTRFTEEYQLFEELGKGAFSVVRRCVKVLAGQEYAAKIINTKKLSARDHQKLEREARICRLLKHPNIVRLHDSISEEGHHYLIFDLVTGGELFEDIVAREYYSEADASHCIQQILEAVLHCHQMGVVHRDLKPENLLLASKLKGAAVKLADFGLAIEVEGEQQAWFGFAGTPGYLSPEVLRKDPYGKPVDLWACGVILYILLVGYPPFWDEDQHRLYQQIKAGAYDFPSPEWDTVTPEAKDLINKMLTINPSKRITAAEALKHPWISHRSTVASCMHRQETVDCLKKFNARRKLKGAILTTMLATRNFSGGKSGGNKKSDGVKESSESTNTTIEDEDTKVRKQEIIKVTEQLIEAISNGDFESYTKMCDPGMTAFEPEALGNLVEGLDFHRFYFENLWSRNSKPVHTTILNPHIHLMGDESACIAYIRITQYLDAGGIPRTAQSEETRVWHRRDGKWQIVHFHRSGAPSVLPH
Sequence of Calcium/calmodulin-dependent protein kinase type II subunit delta (Homo sapiens) (Q13557 whole entry): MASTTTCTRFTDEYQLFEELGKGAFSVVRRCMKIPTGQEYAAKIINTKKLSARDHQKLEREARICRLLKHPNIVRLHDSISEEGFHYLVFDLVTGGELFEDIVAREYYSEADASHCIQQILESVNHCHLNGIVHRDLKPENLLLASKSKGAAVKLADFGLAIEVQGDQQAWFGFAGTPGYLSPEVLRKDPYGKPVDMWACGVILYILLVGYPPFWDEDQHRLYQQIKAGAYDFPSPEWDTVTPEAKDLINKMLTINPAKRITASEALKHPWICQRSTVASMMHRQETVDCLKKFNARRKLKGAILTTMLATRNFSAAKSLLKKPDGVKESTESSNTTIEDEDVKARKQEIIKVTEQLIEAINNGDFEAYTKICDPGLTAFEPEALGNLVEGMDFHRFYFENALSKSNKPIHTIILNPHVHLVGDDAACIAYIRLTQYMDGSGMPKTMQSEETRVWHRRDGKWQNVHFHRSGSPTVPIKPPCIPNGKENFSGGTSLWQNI

| SMILES | inhibition [1] [%] | inhibition [2] [%] | inhibition [3] [%] | inhibition [4] [%] | inhibition [5] [%] | inhibition [6] [%] | inhibition [7] [%] | inhibition [8] [%] | inhibition [9] [%] | inhibition [10] [%] | inhibition [11] [%] | inhibition [12] [%] | inhibition [13] [%] | inhibition [14] [%] | inhibition [15] [%] | inhibition [16] [%] | inhibition [17] [%] | inhibition [18] [%] | inhibition [19] [%] | inhibition [20] [%] |
| --- | --- | --- | --- | --- | --- | --- | --- | --- | --- | --- | --- | --- | --- | --- | --- | --- | --- | --- | --- | --- |
| CN(C)c1cc2c(Nc3ccc4nc(Cc5ccccc5)[nH]c4c3)ncnc2cn1 | 4.09 | 4.46 | 4.05 | 1.47 | -2.01 | 7.31 | 6.99 | 2.75 | 9.92 | 5.94 | 7.51 | 1.19 | 1.22 | 2.01 | 2.85 | 4.79 | 4.13 | 3.62 | 5.59 | 3.84 |
| Cc1nnc(-c2ccc(C)c(-c3ccc(C(=O)Nc4cccc(C#N)c4)cc3)c2)o1 | 1.16 | 1.1 | 1.51 | -1.55 | -0.84 | 0.73 | 0.92 | 1.03 | 4.05 | 3.42 | 2.66 | 0.99 | – | 1.02 | 0.1 | 5.27 | 16.3 | 1.96 | 4.25 | 2.09 |
| COc1cc2ncn(-c3cc(O[C@@H](C)c4ccccc4Cl)c(C(N)=O)s3)c2cc1OC | -1 | 2.63 | 5.01 | -1.47 | -3.56 | 9.31 | 11.3 | 8.19 | 11.6 | 13.5 | 8.9 | -1.19 | 3.6 | 5.43 | 5 | 9.03 | 10.9 | 4.26 | 9.07 | 4.06 |
| COc1cc(C=NNc2ncnc3c2cnn3-c2ccccc2)ccc1O | 5.31 | 3.65 | 12.4 | -0.28 | -1.35 | -2.23 | -2.87 | -3.59 | -0.98 | -5.64 | -5.67 | 1.34 | -4.27 | -1.87 | -2.21 | -3.81 | -2.84 | 2.3 | 8.38 | 3.21 |
| Cc1cccc(-c2n[nH]cc2-c2ccc3ncccc3n2)n1 | -0.05 | 0.08 | 2.08 | 1.14 | 2.81 | 2.24 | 1.66 | -0.67 | -0.16 | 0.65 | 0.85 | – | -5.57 | 0.61 | -0.07 | 0.58 | 2.89 | 1 | 1.95 | -0.37 |
| COc1cc2ncn(-c3cc(OCc4ccccc4C(F)(F)F)c(C(N)=O)s3)c2cc1OC | -0.1 | 3.23 | 7.03 | -2.38 | -1.47 | 2.54 | 3.46 | 3.3 | 5.56 | 4.32 | -4.22 | -2.49 | -0.6 | 2.27 | 1.47 | 4.71 | 4.41 | 4.83 | 22.1 | 5.55 |
| NCc1ccc(-c2nc(-c3ccc(Cl)c(O)c3)c(-c3ccncc3)[nH]2)cc1 | 2.11 | -0.18 | 2.12 | 0.6 | 0.53 | -0.88 | 2.53 | -0.52 | 0.67 | 0.81 | 1.16 | 3.34 | 5.14 | -0.41 | -0.56 | 15.5 | 30.9 | 2.03 | 2.6 | 0.33 |
| c1cnn2ncc(-c3ccnc(Nc4ccc5c(c4)OCCO5)n3)c2c1 | 15.3 | 7.61 | 35.7 | 0.39 | 1.89 | 0.16 | 6.81 | 2.96 | 9.21 | 3.38 | 3.76 | 1.81 | 1.89 | 2.05 | 2.24 | 3.74 | 3.81 | 4.18 | 24.3 | 5.06 |
| NC(=O)c1cccc(Nc2nccc(Nc3cccc4[nH]ncc34)n2)c1 | -1.01 | -1.68 | 3.58 | 1.19 | 2.27 | 1.94 | 44.1 | -2.95 | 9.48 | 0.17 | 0.2 | – | 0.29 | -2.49 | -2.06 | -2.55 | -2.42 | -1.84 | 11.7 | 2.03 |
| O=C1Nc2ccc(C(=O)c3ccco3)cc2C1=Cc1cc(Cl)c(O)c(Cl)c1 | 8 | 3.46 | 11.4 | 0.35 | 0.09 | 1.54 | 5.95 | 2.67 | 12.5 | -0.53 | – | 1 | 6.57 | 1.24 | 0.24 | 3.31 | 2.14 | 3.54 | 14.2 | 4.74 |
| COc1ccc(-c2nn3ncccc3c2-c2ccnc(Nc3ccc(Cl)c(C(F)(F)F)c3)n2)cc1 | 0.35 | 0.24 | -0.01 | -1.57 | -4.24 | -0.59 | -3.23 | 1.35 | 2.73 | 1.96 | 2.18 | 1.74 | – | 1.23 | 0.64 | 4.41 | 17.4 | 2.21 | 2.97 | -0.96 |
| Fc1cccc(COc2ccc(Nc3ncnc4sc(-c5cccs5)cc34)cc2Cl)c1 | -2.43 | -0.89 | 1.53 | – | -0.72 | -6.44 | -5.05 | -6.31 | -6.27 | -9.21 | -9.5 | -1.25 | 2.62 | -2.05 | -2.63 | -4.76 | -5.22 | 0.88 | 2.73 | 0.02 |
| Fc1cccc(COc2ccc(Nc3ncnc4cc(-c5ccc[nH]5)sc34)cc2Cl)c1 | 0.84 | 1.12 | 2.72 | 1.44 | 1.44 | -0.13 | 3.63 | 0.71 | 3.96 | -1.32 | -2.65 | -2.61 | – | -0.38 | -0.64 | 0.31 | -0.26 | 1.53 | 2.14 | -1.42 |
| CC(=O)Nc1cccc(C#Cc2cncnc2Nc2ccc(OCc3cccc(F)c3)c(Cl)c2)n1 | 1.27 | -0.74 | -2.74 | -4.11 | -7.03 | 7.14 | 5.32 | 3.3 | 4.37 | 7.49 | 7.63 | 5.73 | 7.65 | 2.15 | 2.54 | 5.56 | 5.33 | 1.05 | 1.12 | 0.78 |
